# This is a sample that favours compounds with a hit; in the whole collection about 7.3% have one here.
# VACV mCherry inh: qHTS for Stage-Specific Inhibitors of Vaccinia Orthopoxvirus: mCherry Reporter Primary qHTS | AID 720579, 2013 | Potency, µM (top dose mostly 36.5 µM), inactives show top-dose activity change, negative = inhibition, usual class: inhibitors | 310,000 compounds, 0.63% hits | Vaccinia virus mCherry reporter infection, fluorescence; calls by dose curve; tested in A549 cells; also: potency is read from the fitted curve at half-maximal effect; nearly all actives have a fitted effect of over 35% in size
# VACV Venus inh: qHTS for Stage-Specific Inhibitors of Vaccinia Orthopoxvirus: Venus Reporter Primary qHTS; Vaccinia virus Venus reporter expression, fluorescence; Potency, µM (top dose mostly 36.5 µM), without a hit: at the top dose activity change, negative = inhibition, actives largely listed as inhibitors; 330,000 compounds, 0.46% hits; AID 720580, 2013; calls by dose curve; tested in A549 cells; also: potency is read from the fitted curve at half-maximal effect; nearly all actives have a fitted effect of over 30% in size
# HCV inh: qHTS Assay for Inhibitors of Hepatitis C Virus (HCV); AID 651820, 2012; Huh7.5.1 HCVcc-Cre infection, luciferase reporter, 44 h; Potency, µM (titrated, usually from 41.8 µM), for inactives: at the top dose activity change, negative = inhibition, most hits filed as inhibitors; 340,000 compounds, 3.4% hits; active = well fitted inhibition curve with a large enough effect; inconclusive = small, poorly fitted or top-dose-only effect, or another doubt; inactive = no such curve, though single readings can be large or run the other way; also: potency is read from the fitted curve at half-maximal effect
#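 A cell-based infection assay in which seeded cells (1,000 per well) receive test compound after 4 h, are inoculated with HCVcc-Cre at approximately 0.5 moi, and are incubated 44 h before luminescence detection.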
# FMDV antiviral: High Throughput Screening for Foot and Mouth Disease Virus Antivirals. FMDV antiviral cell-based qHTS. Potency, µM (doses to about 57.9 µM), inactives show at the highest dose activity change, negative = inhibition, actives largely listed as inhibitors. 410,000 compounds, 1.2% hits; calls by dose curve; tested in HEK293T cells; also: read-out not given here; potency is read from the fitted curve at half-maximal effect; nearly all actives have a fitted effect of over 45% in size
# HCMV antiviral: qHTS Assay for inhibitors of the human cytomegalovirus (HCMV); HFF cells, HCMV-luciferase reporter, 72 h; hits give low values; activity change, negative = inhibition, % at 57.5 µM; 410,000 compounds, 4.5% hits; in the data active = activity change below about -60%; inconclusive = no clear call, values can overlap the other calls; inactive = above about -39%
#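 Luciferase read-out from HCMV-luciferase-infected HFFs (MOI 1 PFU/cell) 72 h post infection at 37C; compounds added after 16 h cell attachment; activity normalized between buffer-only basal and Salinomycin (10uM) inhibitor controls.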
# An asterisk follows results filed as active; i = inactive; ? = inconclusive; · = not tested or not shown; + = active, no number; [ ] = dose if it differs, or a comment. % is scaled to controls: 0 for no effect and ±100 for the full control effect.
SMILES,VACV mCherry inh,VACV Venus inh,HCV inh,FMDV antiviral,HCMV antiviral
CC1Sc2ccc(C(=O)NCc3cccc(C(F)(F)F)c3)cc2NC1=O (configuration not stated),·,·,22µM*,8%,0
CC(C)COc1cccc(C(=O)Nc2ccc(CN3CCOCC3)cc2)c1,-12%,?,3.2µM*,-19%,-26
Cc1occc1C(=O)N/N=C/C=C\c1ccccc1[N+](=O)[O-],-6%,0%,?,26%,-75*
COc1ccc(/C=N/Nc2nnc(-c3ncc[nH]3)c3ccccc23)cc1,·,·,-5%,?,·
Cc1ccc(-c2nc(CCNC(=O)C(=O)Nc3ccc(F)cc3F)cs2)cc1,-6%,-9%,·,-5%,11
COc1ccc(/C=N/n2c(N)c(S(=O)(=O)c3cccs3)c3nc4ccccc4nc32)cc1OC,·,·,10%,-24%,-88*
COc1ccc2nc(NC(=O)c3ccoc3C)sc2c1,-20%,-13%,14µM*,-1%,125
Nc1c(N(CCC2=CCCCC2)C(=O)Cc2ccc(F)cc2)c(=O)[nH]c(=O)n1Cc1ccccc1,-25%,-15%,?,-16%,-16
CC(=O)N1c2ccc(S(=O)(=O)N3CCCC(C(=O)Nc4ccc(F)cc4)C3)cc2CC1C (configuration not stated),-23%,?,?,?,-68*
CCSc1ncc(Cl)c(C(=O)Nc2sc(C(C)=O)c(C)c2C(=O)OC)n1,-27%,-14%,·,?,14
O=S(=O)(c1ccc2nnn(OCc3ccccc3)c2c1)N1CCOCC1,?,?,?,-19%,?
O=C(COc1ccccc1)NCC(=O)Nc1ccc(S(=O)(=O)NCc2ccco2)cc1,·,-17%,17%,-17%,-103*
CC(C)(C)c1ccc(OCCC(=O)Nc2ccc(N3CCOCC3)cc2N2CCOCC2)cc1,13µM*,-26%,?,-20%,-8
CN(C)S(=O)(=O)c1ccc(NC(=S)NC(=O)Cc2ccccc2)cc1,-5%,-2%,9%,-17%,-63*
Cc1cc2nc(-c3ccc(SCC(=O)Nc4ccc5c(c4)OCCO5)nc3)[nH]c2cc1C,i,-12%,-19%,·,-68*
O=C(Nc1ccc(C(F)(F)F)cc1)N1CCN(c2ccnc3cc(Cl)ccc23)CC1,-6%,-29%,8.9µM*,?,-72*
COc1ccc(Cl)cc1NC(=O)CN(C)C(=O)c1cc2c(F)cccc2s1,·,·,4µM*,9%,-27
NC(Cc1ccccc1)C(=O)N1CCCCC1 (configuration not stated),i,-11%,1%,-5%,-28
Cc1ccc2c(c1)c1c(n2CC(O)CN2CCCCCC2)CCCC1 (configuration not stated),-21%,-26%,10µM*,-28%,-77*
CCOc1ccc(CNC(=O)Cn2nc(C)c3nn(-c4ccc(Cl)cc4)c(C)c3c2=O)cc1OC,-15%,-8%,·,-21%,20
COc1ccc(CCNc2ccc(C(CC(N)=O)NC(=O)c3cc(OC)ccc3OC)cc2[N+](=O)[O-])cc1 (configuration not stated),-14%,-20%,-23%,-24%,-36
COc1cc2c(cc1OC)C(c1ccc(-c3ccc(Cl)cc3Cl)o1)=NCC2,?,-29%,11µM*,14µM*,?
c1ccc(-c2cc(-c3nc4ccccc4[nH]3)c3ccccc3n2)cc1,?,?,?,?,-94*
CCc1nc(Nc2cccc(O)c2)c2oc3ccccc3c2n1,·,·,?,22µM*,·
Cc1ccc(CNC(=O)CSc2nc3ccccc3nc2Cc2ccc(C)cc2)cc1,-6%,-2%,·,-11%,7
SMILES,VACV mCherry inh,VACV Venus inh,HCV inh,FMDV antiviral,HCMV antiviral
COc1ccc(S[C@]2(c3nc(C)no3)CC(=O)N(C(=O)CCc3ccccc3)[C@@H]2c2ccc(OC)cc2)cc1,·,·,·,·,1
CCc1ccc(CSc2nc(-c3ccccc3OC)nc3c2Cc2c(CO)cnc(C)c2O3)cc1,?,?,·,-26%,30
CCCCCCCCCCOC(=O)Cn1c(COc2ccccc2C)[n+](C)c2ccccc21,?,28µM*,?,?,·
COc1ccccc1CNC(=S)NC1CCCCC1,-13%,-26%,-27%,-5%,-74*
CCOc1ccc(NC(=O)CSc2oc(-c3ccccc3)nc2S(=O)(=O)c2ccc(Cl)cc2)cc1,?,?,·,-4%,-5
CCCCNC(=S)NCc1ccc2[nH]c3c(c2c1)CCCC3,-23%,-21%,?,0%,-1
CCC1CCCCN1CCCNC(=O)c1ccc2c(c1)N(Cc1cccc(Cl)c1)C(=O)c1ccccc1S2(=O)=O (configuration not stated),-23%,-24%,·,-13%,-98*
Cc1ccc(-c2cc(-c3ccc(C)cc3)[n+](C)o2)cc1,-10%,-26%,8.9µM*,?,-103*
Cc1ccc(Cl)cc1NC(=O)CSc1ccc(C(=O)O)cn1,-15%,-3%,·,-15%,3
CCC(C)(C)n1nnnc1CN(Cc1ccc(Cl)cc1)Cc1ccco1,-26%,-4%,?,?,-64*
O=C(c1ccc(NS(=O)(=O)c2cccs2)cc1)N1CCOCC1,i,-6%,·,-5%,-19
CC1CCCN(S(=O)(=O)c2cc(C(=O)NCc3ccco3)ccc2Cl)C1 (configuration not stated),·,·,?,3%,-13
CCC(CO)Oc1cc(NCc2ccccc2C(F)(F)F)c2ncn(C(C)C)c2c1 (configuration not stated),-9%,-19%,1.3µM*,-21%,70
CCOc1ccccc1N(C)C(=O)c1cc2c(=O)n(CC)c3ccccc3c2s1,·,·,2µM*,0%,-1
COc1ccc(Cl)cc1NC(=O)c1nn(-c2ccc(C)cc2)c(=O)n(C)c1=O,-15%,-11%,·,-26%,7
CCN(CC)C1CCN(C(=O)c2ccc(OC3CCN(CCc4ccccc4)CC3)cc2)C1 (configuration not stated),·,·,7.1µM*,-8%,-14
COc1ccc(S(=O)(=O)N2CCCCC2)cc1NC(=O)CCOc1cc(C)ccc1C,·,·,?,5%,0
COc1cccc(/C=C2\Sc3ccc(C(=O)NCc4cccnc4)cc3N(C)C2=O)c1,i,-21%,?,?,0
Nc1cc2nc3ccccc3oc-2cc1=O,?,?,0%,13%,-91*
CCC1C(=O)NCCN1Cc1ccc2c(c1)CN(Cc1ccc(OC)c(OC)c1)CCO2 (configuration not stated),-2%,?,·,-17%,·
O=C(NCCN1CCOCC1)c1ccc2c(c1)N(Cc1ccccc1)C(=O)c1ccccc1S2,·,·,2%,-2%,+
CC(C)(C)OC(=O)C[C@H]1C/C=C\C[C@H](CC(=O)N[C@H](CO)Cc2ccccc2)C(=O)N[C@H](Cc2ccccc2)COC1=O,-19%,?,5%,-18%,6
Cc1ccc(C)c(S(=O)(=O)N2CCN(C(=O)C3CC3C)CC2)c1 (configuration not stated),-16%,-15%,11%,0%,40
c1ccc(N2CCN(c3nnc(Cc4cccnc4)c4ccccc34)CC2)nc1,·,·,?,10µM*,?
